Bioassay records from PubChem BioAssay.
In the library only some 1.3% were active in any assay of this set; here they are far more common.
CCHF vOTU inh: CCHFV vOTU protease inhibitors, primary screen, biochemical, Pep-AMC substrate, fluorescence; 370,000 tested, 0.55% active; inhibition, % at 11.5 µM; Crimean-Congo hemorrhagic fever virus L polyprotein viral ovarian tumor (vOTU) protease …; AID 651958, 2012; in the data active means inhibition above about 30%
Vc quorum ag: inducers of Vibrio cholerae quorum light production without autoinducers, primary screen, BH1578 luxS cqsA deficient, single point; V. cholerae BH1578 lux reporter, luminescence, 6 h; 350,000 tested, 0.16% active; activation, % at 18.7 µM; AID 588436, 2011; in the data active means activation mostly above about 9.7%, no sharp cut-off
SSB-PriA inh: inhibitors of Klebsiella pneumoniae PriA binding to SSB C-terminal tail, primary screen, biochemical, AlphaScreen. PriA–SSB C-terminal tail interaction (Klebsiella pneumoniae). AlphaScreen SSBct-PriA binding, biotinylated peptide. AID 1272365, 2023. 430,000 tested, 0.6% active. inhibition, % at 33 µM; in the data active means inhibition mostly above about 37%, no sharp cut-off; inactive means mostly below about 20%
TcdB GH inh: TcdB glycohydrolase inhibitors, primary screen, biochemical, single point, plate reader. Toxin B (Clostridioides difficile), P18177. TcdB glycohydrolase enzymatic assay. inhibition, % at 9.99 µM. 350,000 tested, 0.24% active. AID 652162, 2013; in the data active means inhibition above about 10%
VHR inh abs: VHR1 phosphatase inhibitors, primary screen, biochemical, absorbance, uHTS; 290,000 tested, 0.52% active; inhibition, % at 13.3 µM; Dual specificity protein phosphatase 3 (Homo sapiens), P51452; recombinant VHR phosphatase, pNPP absorbance; AID 1654, 2009; in the data active means inhibition above about 50%
SARS 3CLpro inh: SARS-CoV 3CLpro protease inhibitors, primary screen, biochemical, quenched FRET. Replicase polyprotein 1ab (Severe acute respiratory syndrome coronavirus), P0C6X7. recombinant SARS-CoV 3CLpro, quenched FRET peptide cleavage. inhibition, % at 6 µM. 290,000 tested, 0.14% active. AID 1706, 2009; in the data active means inhibition above about 12%
A number is an active result.

How did COc1ccc(-c2cccc(C(=O)Nc3ccc(OC)c(OC)c3)c2)cc1 do in these assays?
CCHF vOTU inh: inactive; Vc quorum ag: inactive; SSB-PriA inh: inactive; VHR inh abs: inactive; SARS 3CLpro inh: inactive

Results for CC(C)COc1ccc(C(=O)O)cc1 ?
SSB-PriA inh: inactive

What do the screens show for `O=C1NC(=S)N(S(=O)(=O)c2c(Cl)cccc2Cl)C1Cc1ccccc1` (stereo not drawn)?
SSB-PriA inh: 86

Results for COc1ccc(NC(=O)C2CC(=O)N(c3ccccc3C)C2)c(OC)c1 (stereo not drawn) ?
CCHF vOTU inh: inactive; Vc quorum ag: inactive; SSB-PriA inh: inactive; TcdB GH inh: inactive; VHR inh abs: 58; SARS 3CLpro inh: inactive

How did O=C(NC1CCCc2c1cnn2-c1ccc(F)cc1F)c1csnn1 (stereo not drawn) do in these assays?
CCHF vOTU inh: inactive; Vc quorum ag: inactive; SSB-PriA inh: inactive; TcdB GH inh: inactive; VHR inh abs: 53.5; SARS 3CLpro inh: inactive

How did COc1cccc2cc(-c3csc(NC(=O)COc4ccc(Cl)cc4)n3)oc12 do in these assays?
SSB-PriA inh: inactive

What do the screens show for `CCCN(CC(=O)Nc1ccccc1C)C(=O)c1ccc2ccccc2n1`?
CCHF vOTU inh: inactive; Vc quorum ag: inactive; SSB-PriA inh: inactive; TcdB GH inh: inactive

Results for Cc1nc(C(=O)Nc2nc(-c3ccccn3)cs2)nn1-c1ccc(F)cc1 ?
SSB-PriA inh: 90.4

What do the screens show for `CCOc1ccc(CCNC(=O)Cn2ccc3cc(S(=O)(=O)N4CCCC4)ccc32)cc1`?
CCHF vOTU inh: inactive; Vc quorum ag: inactive; SSB-PriA inh: inactive; TcdB GH inh: inactive; VHR inh abs: 53; SARS 3CLpro inh: inactive

What do the screens show for `NC(=O)c1cc(S(=O)(=O)NCc2ccccc2)cs1`?
CCHF vOTU inh: inactive; Vc quorum ag: inactive; SSB-PriA inh: inactive; TcdB GH inh: inactive; VHR inh abs: inactive; SARS 3CLpro inh: inactive

What do the screens show for `CCCCN(CCCNC(=O)Cn1nc(CC)n2c(cc3sc(C)cc32)c1=O)Cc1ccccc1`?
CCHF vOTU inh: inactive; Vc quorum ag: inactive; SSB-PriA inh: inactive; TcdB GH inh: inactive; VHR inh abs: inactive; SARS 3CLpro inh: inactive

Results for N#Cc1nc(Cc2ccccc2)oc1NCc1ccccc1Cl ?
CCHF vOTU inh: inactive; Vc quorum ag: inactive; SSB-PriA inh: 40; VHR inh abs: inactive; SARS 3CLpro inh: inactive

Results for CC(C)C(=O)N1CCN(c2ccc(NC(=S)NC(=O)c3cc4ccccc4o3)cc2)CC1 ?
CCHF vOTU inh: inactive; Vc quorum ag: inactive; SSB-PriA inh: inactive; TcdB GH inh: inactive; VHR inh abs: inactive; SARS 3CLpro inh: inactive

Results for c1coc(-c2nc3ccccc3nc2-c2ccco2)c1 ?
CCHF vOTU inh: 51; Vc quorum ag: inactive; SSB-PriA inh: inactive; TcdB GH inh: inactive; VHR inh abs: inactive; SARS 3CLpro inh: inactive

Results for Cn1nc(CNC(=O)Cn2c(=O)oc3ccccc32)c2c1CCOC2 ?
SSB-PriA inh: inactive

Results for COc1cc(/C=C(/C#N)C(=O)NCc2ccccc2)cc(OC)c1OC ?
CCHF vOTU inh: inactive; Vc quorum ag: inactive; SSB-PriA inh: inactive; TcdB GH inh: inactive; VHR inh abs: inactive; SARS 3CLpro inh: inactive

How did CC(=O)OCCNc1cc(N2CCN(C)CC2)c2noc3c2c1C(=O)c1ccccc1-3 do in these assays?
CCHF vOTU inh: inactive; Vc quorum ag: inactive; SSB-PriA inh: inactive; TcdB GH inh: inactive; VHR inh abs: inactive; SARS 3CLpro inh: inactive

Results for O=C(c1ccc(F)cc1F)N1CCC(c2nnc(C3CC3)o2)CC1 ?
SSB-PriA inh: inactive

What do the screens show for `COc1ccc(-n2nncc2CN2CCN(C(=O)c3ccoc3)CC2)cc1F`?
SSB-PriA inh: inactive

Results for N=C1CCC(=N)c2c1c(O)c1ccccc1c2O ?
Vc quorum ag: inactive; SSB-PriA inh: 74; VHR inh abs: inactive; SARS 3CLpro inh: inactive

Results for O=C(c1cc(-c2ccco2)on1)N(Cc1ccsc1)Cc1ccccn1 ?
SSB-PriA inh: inactive

Results for CCC(NS(=O)(=O)c1ccc(C)cc1)C(=O)N1CCN(c2ccccn2)CC1 (stereo not drawn) ?
CCHF vOTU inh: inactive; Vc quorum ag: inactive; SSB-PriA inh: inactive; TcdB GH inh: inactive; VHR inh abs: 50; SARS 3CLpro inh: inactive

What do the screens show for `Cc1nn2c(Nc3cccc(Cl)c3)c3c(nc2c1-c1ccccc1)CCC3`?
SSB-PriA inh: inactive

How did O=[N+]([O-])c1ccc(N2CCCCC2)c2ncccc12 do in these assays?
CCHF vOTU inh: inactive; Vc quorum ag: inactive; SSB-PriA inh: 51; TcdB GH inh: inactive; VHR inh abs: inactive; SARS 3CLpro inh: inactive

How did COc1ccccc1OCCCCN1CCCCC1 do in these assays?
CCHF vOTU inh: inactive; Vc quorum ag: inactive; SSB-PriA inh: inactive; TcdB GH inh: inactive; VHR inh abs: 51; SARS 3CLpro inh: inactive

What do the screens show for `O=[N+]([O-])c1ccc(N2CCCCCC2)c2ncccc12`?
CCHF vOTU inh: inactive; Vc quorum ag: inactive; SSB-PriA inh: 42; TcdB GH inh: inactive; VHR inh abs: inactive; SARS 3CLpro inh: inactive

What do the screens show for `COc1ccccc1CC(=O)N1CCN(c2ccc(-c3ccccn3)nn2)CC1`?
SSB-PriA inh: 158

What do the screens show for `COC(=O)C1=CN(C)C=C(C(=O)OC)C1c1ccsc1`?
CCHF vOTU inh: inactive; Vc quorum ag: 16.7; SSB-PriA inh: inactive; VHR inh abs: inactive; SARS 3CLpro inh: inactive

How did S=C(c1cn(Cc2ccccc2)c2ccccc12)N1CCOCC1 do in these assays?
CCHF vOTU inh: inactive; Vc quorum ag: inactive; SSB-PriA inh: inactive; TcdB GH inh: 17; VHR inh abs: inactive; SARS 3CLpro inh: inactive

How did CCC(C(=O)NCCCN1CC(C)CC(C)C1)n1ncn2c(cc3occc32)c1=O (stereo not drawn) do in these assays?
CCHF vOTU inh: inactive; Vc quorum ag: inactive; SSB-PriA inh: inactive; TcdB GH inh: inactive; VHR inh abs: 58; SARS 3CLpro inh: inactive

What do the screens show for `CCC(CC)c1nnc(NC(=O)c2c(-c3ccccc3)noc2C)s1`?
CCHF vOTU inh: inactive; Vc quorum ag: inactive; SSB-PriA inh: inactive; TcdB GH inh: inactive; VHR inh abs: 50; SARS 3CLpro inh: inactive

How did CC(=O)c1cccc(NC(=O)C2=CC(c3cccs3)=NS(=O)(=O)N2C)c1 do in these assays?
CCHF vOTU inh: inactive; Vc quorum ag: inactive; SSB-PriA inh: inactive; TcdB GH inh: inactive; VHR inh abs: inactive; SARS 3CLpro inh: inactive

What do the screens show for `Nc1ccc2nc(CCCCc3nc4ccccc4[nH]3)[nH]c2c1`?
CCHF vOTU inh: inactive; Vc quorum ag: inactive; SSB-PriA inh: inactive; TcdB GH inh: inactive; VHR inh abs: 51.5; SARS 3CLpro inh: inactive

What do the screens show for `N#Cc1c(NC(=O)c2ccccc2Cl)n(Cc2ccccc2)c2nc3ccccc3nc12`?
CCHF vOTU inh: 101; Vc quorum ag: inactive; SSB-PriA inh: 53; TcdB GH inh: inactive; VHR inh abs: inactive; SARS 3CLpro inh: inactive

Results for CC1CC(=NNc2ccc(S(N)(=O)=O)cc2[N+](=O)[O-])CC(C)(C)C1 (stereo not drawn) ?
SSB-PriA inh: 52

What do the screens show for `O=C(Nc1ccc(Nc2ccc(-n3cccn3)nn2)cc1)c1ccc(C(F)(F)F)cc1`?
SSB-PriA inh: inactive

What do the screens show for `CCC(=O)Nc1nc(-c2ccccn2)cs1`?
SSB-PriA inh: inactive

How did O=C1C(=O)N(CCCn2ccnc2)C(c2cccnc2)C1=C(O)c1ccc(F)cc1 (stereo not drawn) do in these assays?
SSB-PriA inh: inactive
